Compound activity as filed in PubChem.
The entries come from a sample that favours hits as a whole.
AmpC inh detg = qHTS Inhibitors of AmpC Beta-Lactamase (assay with detergent) | AmpC hydrolysis of nitrocefin, absorbance 480 nm, 0.01% Triton | Potency, µM (doses to about 114 µM), usual class: inhibitors | 0.041% of 370,000 active | AID 485294, 2010; also: nearly all actives have a fitted effect of over 25% in size
Target sequence (P00811 whole entry, looked up): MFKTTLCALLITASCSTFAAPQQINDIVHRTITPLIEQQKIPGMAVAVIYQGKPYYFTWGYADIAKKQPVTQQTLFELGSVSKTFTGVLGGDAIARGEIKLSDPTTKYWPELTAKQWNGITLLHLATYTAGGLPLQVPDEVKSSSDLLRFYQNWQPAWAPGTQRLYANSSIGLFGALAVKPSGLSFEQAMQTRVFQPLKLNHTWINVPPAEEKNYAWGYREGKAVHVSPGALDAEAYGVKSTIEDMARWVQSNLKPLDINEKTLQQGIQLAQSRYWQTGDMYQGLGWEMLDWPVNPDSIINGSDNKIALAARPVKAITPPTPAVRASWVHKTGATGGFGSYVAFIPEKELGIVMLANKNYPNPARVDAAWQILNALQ
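20 mM phosphate pH 7.0 + 0.01% (detergent screen) or 0.0001% Triton X-100; 5.3 nM AmpC reagent; cpd preinc 15 min RT; nitrocefin (800 uM stock) to start; A480 q20 s × 4 min; Activity was normalised to no-enzyme and no-compound control wells.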
AmpC no deterg = qHTS Inhibitors of AmpC Beta-Lactamase (assay without detergent); P00811; AmpC nitrocefin hydrolysis, absorbance 480 nm, 0.0001% Triton; Potency, µM (highest dose often 57.1 µM), hits mostly inhibitors; 0.52% of 330,000 active; also: nearly all actives have a fitted effect of over 20% in size
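AmpC (5.3 nM in the dispensed reagent) in 20 mM phosphate pH 7.0 with 0.01% (detergent screen) or 0.0001% Triton X-100 was preincubated with compounds for 15 min at room temperature. Nitrocefin was then added from an 800 uM solution, and hydrolysis was followed at 480 nm.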
Cycloheximide cs = Cycloheximide Counterscreen for Small Molecule Inhibitors of Shiga Toxin; cell reporter, cycloheximide protein synthesis inhibition counterscreen; max response, %; 12% of 300,000 active; AID 2314, 2010; in the data active = max response mostly above about 13%, no sharp cut-off; inactive = mostly below about 14%; also: read at 38.3 µM for the half of the compounds with a filed dose
Shiga inhibitor = A qHTS for Small Molecule Inhibitors of Shiga Toxin. Vero cells, Shiga toxin protein synthesis inhibition reporter. inhibition, % at 38.7 µM. 9.2% of 290,000 active. AID 2315, 2010; in the data active = inhibition mostly above about 28%, no sharp cut-off; inactive = mostly below about 43%
NS1 inh = qHTS Assay for Inhibitors of Influenza NS1 Protein Function; Potency, µM (doses to about 46.1 µM); 0.4% of 270,000 active; calls by dose curve; also: actives are rising curves; nearly all actives have a fitted effect of over 50% in size
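In this qHTS, NS1 from influenza A is expressed in budding yeast, where it slows growth. Cells are switched from glucose to 2% galactose medium (pH 6.0, -URA), treated with compound, and growth recovery is read at OD600.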
Hits are given with their value; 0 = inactive; ? = inconclusive; - = no result shown; ! = not confirmed by another sample. Unless noted, calls follow the shape of the dose curve; as a rule, active = well fitted curve in the direction sought with a large enough effect; inconclusive = small, poorly fitted or top-dose-only effect, or another doubt; inactive = no such curve, though single readings can be large; an effect the other way counts as inactive or inconclusive.

SMILES	AmpC inh detg	AmpC no deterg	Cycloheximide cs	Shiga inhibitor	NS1 inh
CC1CCCC(NC(=O)COC(=O)c2cccs2)C1C (stereo not drawn)	?	0	-	-	-
C=CCOc1ccccc1/C=N/NC(=O)c1ccc(Cl)cc1Cl	0	25.1µM	0	0	0
CCc1c(C)sc(NC(=S)Nc2cccnc2)c1C(=O)OC	0	0	0	22	0
Cc1cc2ncn(CC(=O)O)c2cc1C	-	-	-	-	0
CS(=O)(=O)N(CC(=O)Nc1ccc2c(c1)OCCO2)c1ccc2c(c1)OCO2	0	0	10.3	0	0
O=C(NCCC1=CCCCC1)NC1CCCCC1	0	0	44.5	72.4	0
CC(C)(C)N1CC(COc2ccccc2)OC1=O (stereo not drawn)	0	0	21	0	0
COc1ccc(NC(=O)Nc2cccc(C)n2)cc1	0	?	49	117	0
c1ccc(-c2csc3ncnc(N4CCc5ccccc5C4)c23)cc1	0	0	0	0	0
CCC(Oc1ccccc1)C(=O)NC1C(=O)N2C1SC(C)(C)C2C(=O)O (stereo not drawn)	31.6µM	28.2µM	0	0	0
Cc1cc(C)c(OCC(=O)N(Cc2cccc(F)c2)Cc2ccco2)c(C)c1	0	-	-	-	-
CCS(=O)(=O)N1CCC(c2nc(-c3ccc(C)cc3)no2)CC1	0	0	55	74	0
Cc1ccc(-c2noc(CCC(=O)NC3CC3)n2)cc1	0	0	20	0	0
Cc1ccccc1NCCC(=O)Nc1ccc(Cl)cc1	0	0	0	0	0
Cc1csc(NC(=O)c2ccc(C(=O)Nc3nc(C)cs3)cc2)n1	0	0	0	0	0
COC(=O)c1ccc(C(=O)NC(=S)Nc2nc3c(s2)CCCC3)cc1	0	0	20	0	0
CC(=O)Nc1ccc(C(=O)N/N=C/c2ccncc2)cc1	0	0	0	0	-
CCc1ccc(C(=O)NNc2ccccc2F)cc1	0	0	36.0	70.9	0
CC(=O)c1cccc(-n2c(=O)c3c4c(sc3n(CC(=O)c3ccc(Cl)cc3)c2=O)CN(C(C)=O)CC4)c1	0	-	-	-	-
CC(Oc1ccccc1)C(=O)Nc1c(C(=O)Nc2cccc(F)c2)oc2ccccc12 (stereo not drawn)	0	-	-	-	-
Cc1ccc(Nc2ncnc3ccccc23)cc1	0	0	62	119	0
Nc1ccc(C(=O)N/N=C/c2cccc(Oc3ccccc3)c2)cc1	?	0	30	0	0
C/C(=N\NC(=O)CSc1nc2ccccc2s1)c1ccco1	0	0	17	48	0
COc1ccc2oc(=O)c(C(=O)Nc3ccccc3C)cc2c1	0	0	34	-	0
COCCCN=C(c1ccco1)n1c(=S)nc(-c2ccco2)n(CCCOC)c1=S	0	0	28	62	0
SMILES	AmpC inh detg	AmpC no deterg	Cycloheximide cs	Shiga inhibitor	NS1 inh
CC(=O)Nc1ccc(SCCN2CC[C@@H](C)CCC2=O)cc1	0	0	-	-	-
CCOc1ccc(-c2nnn(CC(=O)c3ccc4c(c3)OCCO4)n2)cc1OCC	?	0	34	0	0
CC1=C(C(=O)OCCC(C)C)C(c2ccc3c(c2)OCO3)NC(=O)N1 (stereo not drawn)	0	0	0	0	0
Cc1cc(C)cc(-n2c(C)cc(C(=O)C(=O)Nc3ccccc3F)c2C)c1	0	-	-	-	-
Cc1ccccc1/C=N/NC(=O)c1cccnc1	?	0	9.1	0	0
c1csc(-c2nc(N3CCCCC3)no2)c1	0	0	37	82	0
Cc1cc(C)n(-c2ccc(C(=O)Nc3ccc(S(=O)(=O)NCc4ccco4)cc3)cc2)n1	?	0	22	0	0
O=C(Nc1cccc2nsnc12)c1ccc2c(c1)OCCO2	0	0	30	108	0
COc1cc(/C=N/NC(=O)C2COc3ccccc3O2)ccc1O (stereo not drawn)	0	0	0	0	0
N#Cc1ccc(C(=O)Nc2nc(SCc3ccc(Cl)cc3)n[nH]2)cc1	0	0	0	0	0
COc1ccc(C)cc1NC(=O)Cn1c(=O)oc2cc(S(=O)(=O)N3CCCCCC3)ccc21	0	-	-	-	-
S=c1[nH]nc(-c2ccc3ccccc3n2)n1-c1ccccc1Cl	0	0	0	0	0
Cn1c(CN2CCCCC2)nc2cc(NC(=O)c3ccccc3Cl)ccc21	0	0	44	72	0
COc1ccc2nc(N/C(N)=N/S(C)(=O)=O)nc(C)c2c1	0	0	0	0	0
O=C(C1CCN(S(=O)(=O)c2cccnc2)CC1)N1CCN(c2ccccc2Cl)CC1	0	-	25.8	0	0
CCCCCOC(=O)NC1CCS(=O)(=O)C1 (stereo not drawn)	0	0	0	0	-
COc1ccc(C2Nc3ccccc3C(=O)N2Cc2ccco2)cc1CN1C(=O)c2ccccc2C1=O (stereo not drawn)	?	0	0	43!	0
COc1ccc(CNc2nc3ccccc3n2C(C)C)c(O)c1	0	0	0	-	0
O=C(CSc1ccsc1[N+](=O)[O-])NCCc1ccc(Cl)cc1	0	0	0	0	0
COc1ccc(C(=O)/C(=C/O)N=Nc2ccc(F)cc2)cc1	0	0	58	76	-
Cc1cc(C2=NNC(=NC3CCCCC3)SC2)c(C)n1-c1c(C)n(C)n(-c2ccccc2)c1=O	0	0	0	0	-
CC(C(=O)O/N=C(\N)c1ccccn1)c1ccc([N+](=O)[O-])cc1 (stereo not drawn)	0	0	40	70	0
CC(C)(O)C(=O)N=Nc1c(O)[nH]c2ccccc12	0	0	33	61	0
Cc1c2cnn(-c3ccccc3)c(=O)c2c(C)n1CC(=O)NCCc1ccc(Cl)cc1	0	-	-	-	-
Cc1cccc(OCC(=O)Nc2ccc3c(c2)nc(CCN2CCCCC2)n3C)c1	?	0	0	0	0
SMILES	AmpC inh detg	AmpC no deterg	Cycloheximide cs	Shiga inhibitor	NS1 inh
CN(Cc1ccccc1)C(=O)CN1C(=O)CSc2ccc(S(=O)(=O)N3CCOCC3)cc21	0	-	-	-	-
CC(=O)Nc1cccc(-c2cc(-c3c(Cl)cccc3Cl)no2)c1	0	0	0	0	0
Cc1nn2c(-c3cccc(NC(=O)c4ccc(Cl)cc4)c3)nnc2c2ccccc12	0	-	-	-	-
COc1ccc(/C=C(\C#N)c2nc(-c3cc(Cl)ccc3OC)cs2)cc1	0	-	-	-	-
Cc1ccc(-c2nnn(CCC(=O)NC3CCCC3)n2)cc1	0	0	17	0	0
Cc1nc(-c2cccnc2)sc1C(=O)Nc1ccc(F)cc1F	0	0	0	0	0
Cc1ccc(C2CC(=O)n3nc(-c4ccc(Cl)cc4)nc3S2)cc1 (stereo not drawn)	0	-	-	-	-
Cc1nn(CCCC(=O)NCCc2ccccc2)c(=O)c2nccn12	?	0	0	15.3	0
CCCCN1C(=O)C(=O)N(CC(=O)N2CCN(c3ccccc3)CC2)C1=O	0	0	-	-	-
O=C(NCCCN1CCCC1=O)Nc1ccccc1F	0	0	19	37	0
O=[N+]([O-])c1ccccc1S(=O)(=O)N(CC1CO1)c1ccccc1 (stereo not drawn)	0	0	0	0	0
